Screens from PubChem BioAssay.
NPC1 promoter act: activates the NPC1 promoter; 2.4% of 320,000 active; Huh7 NPC1 promoter luciferase reporter, 24 h; Potency, µM (top dose mostly 9.22 µM), for inactives: at the highest dose activation, most hits filed as activators; note: % of control where 0% means no effect; nearly all actives have a fitted effect of over 60% in size
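Readout is luciferase luminescence, reflecting NPC1 promoter activation in stably transfected Huh7 cells after 24 h compound exposure at 37 °C in reduced-serum medium with 10% FBS.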
SMN2 splice enh: increases expression of the SMN2 splice variant | HEK293 SMN2-luciferase splicing reporter, luminescence, 30-36 h | Potency, µM (top dose mostly 46.1 µM), for the others: at the top dose activity change, positive = activation, actives largely listed as activators | 2.8% of 210,000 active | AID 1458; note: % of control where 0% means no effect; nearly all actives have a fitted effect of over 55% in size
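qHTS luciferase splicing reporter: luminescence rises when SMN2 exon 7 is included in transfected HEK293 cells. Compound exposure lasted 30-36 h at 37C, with 4.5 mM final sodium butyrate as control, followed by a ONE-Glo read.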
FLuc modulator: counter-screen for miR-21 project: firefly luciferase inhibitors or activators | P08659 | purified FLuc, Km substrates, luminescence inhibition | Potency, µM (doses to about 57.5 µM), without a hit: at the top dose activity change, negative = inhibition, hits mostly inhibitors | 6.9% of 360,000 active | AID 588342;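 note: plate controls were vehicle for no effect and reference inhibitor for full effect; nearly all actives have a fitted effect of over 55% in size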
Target sequence (P08659 whole entry, looked up): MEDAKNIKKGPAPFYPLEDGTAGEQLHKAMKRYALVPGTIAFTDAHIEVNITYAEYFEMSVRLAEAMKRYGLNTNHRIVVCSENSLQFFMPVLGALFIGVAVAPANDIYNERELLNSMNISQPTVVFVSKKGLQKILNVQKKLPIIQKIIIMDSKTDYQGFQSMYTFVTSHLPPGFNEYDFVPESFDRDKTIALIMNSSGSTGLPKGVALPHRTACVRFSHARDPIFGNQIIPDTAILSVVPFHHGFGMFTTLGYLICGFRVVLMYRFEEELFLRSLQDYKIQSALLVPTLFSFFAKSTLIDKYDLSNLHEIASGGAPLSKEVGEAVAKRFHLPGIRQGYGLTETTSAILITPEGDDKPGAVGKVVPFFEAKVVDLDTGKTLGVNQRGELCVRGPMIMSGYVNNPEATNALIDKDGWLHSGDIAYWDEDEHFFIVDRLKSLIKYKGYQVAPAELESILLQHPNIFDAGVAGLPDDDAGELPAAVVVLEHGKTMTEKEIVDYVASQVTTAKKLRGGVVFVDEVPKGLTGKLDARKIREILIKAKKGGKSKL
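Purified P. pyralis luciferase (10nM final) with 10uM D-luciferin and 10uM ATP (Km levels) in 50mM Tris acetate pH 7.5, 10mM Mg acetate, 0.01% Tween-20, 0.05% BSA; qHTS 6-point titration, ~60 µM downward; luminescence read.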
Rab9 promoter act: activates the Rab9 promoter. Potency, µM (titrated, usually from 9.22 µM), without a hit: at the highest dose activation, negative = inhibition, most hits filed as activators. Huh7 Rab9 promoter-luciferase reporter, luminescence, 24 h. 2.8% of 320,000 active; note: % of control where 0% means no effect; nearly all actives have a fitted effect of over 60% in size
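Rab9 promoter-driven luciferase in stably transfected Huh7 cells; 1500 cells/well rested 2 h, exposed to compound in DMSO for 24 h at 37 °C, 5% CO2. Luminescence read 10 min after adding luciferase reagent at ambient temperature.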
Luc counter: Kinase-Glo luciferase inhibition (counter-screen). Kinase-Glo luciferase, ATP luminescence, 8 min. 0.28% of 200,000 active. Q27757. Potency, µM (series often up to 38.3 µM), without a hit: at the top dose activity change, negative = inhibition, actives largely listed as inhibitors. AID 1379; note: % is set by controls: 0 for no effect and ±100 for the full control effect; nearly all actives have a fitted effect of over 60% in size
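Kinase-Glo luciferase light output from ATP and luciferin was measured with 10 uM ATP, within the enzyme's linear range. Buffer: 50 mM imidazole pH 7.2, 50 mM KCl, 7 mM MgCl2, 0.01% Tween 20, 0.05% BSA; luminescence read after 8 min at ambient temperature.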
ELG1 genotoxic: genotoxicity induction in ELG1-luciferase HEK293T cells | Potency, µM (doses to about 46 µM), for the others: at the top dose activity change, positive = activation, usual class: activators | 1.3% of 330,000 active | AID 504466 | HEK293T ELG1-luciferase reporter, luminescence, 16 h; note: % of control where 0% means no effect; nearly all actives have a fitted effect of over 60% in size
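Genotoxicity was scored as increased ELG1-luciferase reporter signal, measured by ONE-Glo luminescence (30 min, room temperature). Compound or vehicle exposure of the HEK293T reporter cells lasted 16 hr at 37°C.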
Numbers without * were called inactive; ? = inconclusive; · = no result shown; [ ] = dose if it differs, or a comment. This is a sample that favours compounds with a hit; in the whole collection about 7.4% have one here. Calls come from the whole dose curve; as a rule, active = well fitted curve in the direction sought with a large enough effect; inconclusive = small, poorly fitted or top-dose-only effect, or another doubt; inactive = no such curve, though single readings can be large; an effect the other way counts as inactive or inconclusive. Potency is the fitted concentration of half-maximal effect.

SMILES | NPC1 promoter act | SMN2 splice enh | FLuc modulator | Rab9 promoter act | Luc counter | ELG1 genotoxic
O=C(O)Cc1ccc2oc(-c3ccccn3)nc2c1 | -8% | · | ? | -5%[1.84 µM] | · | 12%
O=C(Nc1ccccc1)Nc1ccc(Br)cc1F | ? | 13µM* | ? | ? | 2% | 14%
O=C(NCCc1nc2ccccc2[nH]1)c1cccc(Br)c1 | 0% | -12% | 6% | -4% | 0% | 0%
COCCn1c(SCC(=O)NCc2ccc3c(c2)OCO3)nc2ccccc2c1=O | 3% | 3% | 3% | 1% | -3% | -10%
COC(=O)c1sc(-c2ccc(Cl)cc2)cc1NC(=O)COCC(=O)O | 3% | · | ? | 3% | · | 5%
CCc1c(O)nc(SCC(=O)Nc2nc3ccccc3s2)n(-c2ccc(C)cc2)c1=O | 20% | · | 21µM* | 16% | · | 17%
O=C(CCCN1C(=O)/C(=C/c2ccccc2Cl)SC1=S)NNC(=O)c1cccnc1 | -12% | · | 13µM* | -11% | · | -5%
COc1cc(/C=C2\OC(=O)c3c(OC)cccc32)ccc1O | ? | -13% | 3.4µM* | ? | -3% | 10µM*
O=C1c2ccccc2-c2nc3ccccc3nc21 | 2.8µM* | 13µM* | 15µM* | 2.2µM* | -15% | 4.5µM*
O=C1CCc2ccc(NS(=O)(=O)c3ccc(F)cc3)cc2N1 | 0% | ? | -5% | 13% | 1% | 18µM*
Cc1cc(C=C2C(=O)c3ccccc3C2=O)c(C)n1-c1cccc(C(=O)O)c1 | 29% | -26% | 4.8µM* | 2.5µM* | -25% | 26%
Cc1ccc(-n2ncc3c(NC(C)c4ccccc4)ncnc32)cc1 (stereo not drawn) | · | · | 6µM* | · | · | ·
Cn1c(=S)[nH]c2scc(-c3cccs3)c2c1=O | -12% | 12% | ? | 3% | -4% | -6%
O=C(COc1cc(Cl)c(Cl)cc1Cl)Nc1cccc(O)c1 | -1% | · | 1.1µM* | -3% | · | ?
Cc1cc(C(=O)Cn2nnc3ccccc3c2=O)c(C)n1-c1ccccc1F | 0.45µM* | 11µM* | 0.34µM* | 0.4µM* | -5% | ?
CCOc1ccc(NC(=O)CCCc2cc(-c3ccc(OCC)cc3)on2)cc1 | -1% | 14% | -3% | 0% | -3% | 7%
CC1CCc2nc3sc4c(c3c(N)c2C1)CCCC4 (stereo not drawn) | ? | ? | 3.8µM* | 25% | -4% | 3%
CC(C)c1ccc(CNc2ccc([N+](=O)[O-])cn2)cc1 | ? | 16µM* | 9.5µM* | ? | 2% | ?
CC(=O)Nc1ccc(C(=O)COC(=O)c2ccco2)c(F)c1 | -4% | · | 13µM* | -8% | · | 4%
CN(CC(=O)Nc1ccc(Cl)cc1)C(=O)CCc1nc2sc3c(c2c(=O)[nH]1)CCCC3 | -1% | · | 1% | 0% | · | ?
CCCC(=O)Nc1ccc2oc(-c3ccc(OC)c(Br)c3)nc2c1 | ? | 15% | ? | 6.3µM* | 0% | ?
Cc1ccccc1NC(=S)NNC(=O)c1csc2c1CCC(C)C2 (stereo not drawn) | 3.2µM* | 18% | 2.4µM* | 2.2µM* | -8% | ?
CCc1ccc(OCC(=O)NNCC(=O)Nc2ccc(OC)cc2)cc1 | -2% | · | ? | 0% | · | -2%
CCOC(=O)c1cccc(NC(=O)/C=C/c2cccc([N+](=O)[O-])c2)c1 | 0% | -22% | -11% | 16% | -2% | 2%
C/C(=N\NS(=O)(=O)c1c(C)cc(C)cc1C)c1ccncc1 | 0% | · | 1% | -4% | · | -2%
SMILES | NPC1 promoter act | SMN2 splice enh | FLuc modulator | Rab9 promoter act | Luc counter | ELG1 genotoxic
COc1cc(NC(=O)Cc2ccccc2)ccc1NC(=O)c1ccccc1 | 2% | · | 9% | -1% | · | -4%
NC(=O)C1=C[C@H](c2ccc3c(c2)OCO3)C[C@H](OCc2ccc(CO)cc2)O1 | ? | · | 15µM* | ? | · | ?
CNC(=O)NC(=S)NC(=O)c1ccc(OC)cc1 | 17% | -1% | -17% | 21% | 1% | 10%
O=C(N/N=C/c1cccs1)c1n[nH]c2c1CCC2 | ? | 5µM* | 3.4µM* | ? | ? | ?
COc1ccc(N(Cc2ccccc2)C(=O)c2nc(S(C)(=O)=O)ncc2Cl)cc1 | · | -97% | -17% | · | · | ·
O=C(Nc1ccc(N2CCOCC2)cc1)c1cn2ccccc2n1 | ? | ? | 1.7µM* | ? | 4.5µM* | 3%
Cc1csc(SCC(=O)Nc2ccc(C)c(F)c2)n1 | 9% | · | · | 17% | · | 3%
O=C(O)c1cc(NC(=O)c2ccc(Br)cc2)cc(NC(=O)c2ccc(Br)cc2)c1 | -6% | · | 21µM* | 14% | · | -5%
O=C(N/N=C1\CCCc2ccccc21)c1ccc([N+](=O)[O-])cc1 | ? | 14µM* | 6µM* | 3.5µM* | 3% | ?
CN(C)c1ccc(CNC(=O)c2ccccc2NC(=O)c2nsc3ccccc23)cc1 | · | · | -18% | · | · | ·
Nc1nc2ccccc2[nH]1 | -1% | -6% | 0% | 3% | · | -2%
Cc1ccc2nc(NC(=O)c3nc(SCc4ccccc4C)ncc3Cl)sc2c1 | · | -4% | -6% | · | · | ·
O=C(Cc1nc(=O)c2ccccc2s1)Nc1ccccc1 | 0.71µM* | 2.5µM* | 0.54µM* | 0.32µM* | ? | ?
COc1cccc(NC(=O)N2CCC(n3c(C)nc4cccnc43)CC2)c1 | · | · | -7% | · | · | ·
C=CCn1c(CNc2ccc(C)cc2)nnc1SCC(=O)N/N=C/c1ccc(O)cc1 | ? | -9% | -11% | 6% | -4% | -6%
CC(CCN1CCC(n2nccc2NC(=O)c2ccccc2Cl)CC1)c1ccccc1 (stereo not drawn) | 3% | · | 5% | · | · | -1%
O=C(CCCC(=O)OCC(=O)c1cccs1)Nc1ccc(F)cc1 | -2% | 8% | -12% | -2% | 0% | 0%
Cc1ccc(-c2csc(N3C(=N)SCC3=O)n2)cc1 | ? | · | 2.4µM* | 2.8µM* | · | 10µM*
O=C1CCCCC1Sc1nnc(Nc2ccccc2)s1 (stereo not drawn) | 2.5µM* | 10µM* | 19µM* | 3.2µM* | -2% | ?
Fc1ccc(-n2nc(-c3ccccc3)c3cnc4ccccc4c32)cc1Cl | · | 18% | 2% | · | · | ·
O=C(Cc1cccc2ccccc12)Nc1nc2ccccc2[nH]1 | 0% | -2% | -2% | -3% | -4% | 1%
Cc1oc(-c2ccccc2F)nc1CS(=O)CC(=O)NC1CCCCC1 (stereo not drawn) | -3% | · | 0% | 2% | · | 0%
C/C(=N\NC(=O)CNC(=O)c1cccc(F)c1)c1ccc2ccccc2c1 | -4% | · | 4% | -7% | · | 10%
O=C(COC(=O)Cc1n[nH]c(=O)c2ccccc12)Nc1ccc(Cl)cn1 | -6% | · | 0% | -4% | · | 1%
CCOc1ccccc1Nc1ncnc2c1c(-c1ccccc1)cn2-c1ccc(OC)cc1 | · | · | -1% | · | · | ·
O=C1CN(C(=O)COC(=O)c2ccc[n+]([O-])c2)c2ccccc2N1 | -2% | 0% | -1% | 0% | 2% | -2%
